Results: PubChem BioAssay (NCI)
About 79,000 compounds went through this panel and 15% of them were active in at least one assay; those are over-represented in the sample as a whole. Calls of active or inactive are those of the source. Rule as the data show it: active = growth inhibition above about 70%; inactive = the rest.

assay: NCI Yeast Anticancer Drug Screen. Data for the sgs1 mgt1 strain (AID 161);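 also: 0% = growth of cultures given vehicle only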; conditions: S. cerevisiae sgs1 mgt1 strain, at 50.0 µM, stronger effect = higher value
Summary of the method: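 Growth of a repair-deficient yeast mutant was monitored after compound treatment and expressed as inhibition relative to vehicle-treated cultures.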

Row | Structure (SMILES) | growth inhibition
1 | Cc1ccccc1C1CCCCC1OS(C)(=O)=O (stereo not given) | -15.2% (inactive)
2 | N#CC(c1ccccc1)N(CCc1ccccc1)C(=O)c1ccc(C(=O)N(CCc2ccccc2)C(C#N)c2ccccc2)cc1 (stereo not given) | 7.8% (inactive)
3 | C=Cc1nnnn1C | -5.85% (inactive)
4 | C/C=C/C=C/C(=O)CCC1(C)OC(=O)C(C)=C1O (stereo not given) | 2.4% (inactive)
5 | CC(CO)C1C[C@H](O)[C@@]2(C)CC(=O)C=C(CO)[C@@H]2C1 (stereo not given in full) | -3.55% (inactive)
6 | Cc1c(C)c(C(Cl)(Cl)Cl)c(C)c(C)c1Br | -0.75% (inactive)
7 | COc1cc(C2C(Cl)C(=O)N2NC(=O)c2ccc(N)cc2)cc(Br)c1O (stereo not given) | 4.05% (inactive)
8 | COC(=O)c1ccc(N=NN(C)COC(C)=O)cc1 | 11.2% (inactive)
9 | C=C1CCc2occ(C)c2C2C1C1=C(CC(C)C1=O)C1OC12C (stereo not given) | -2.75% (inactive)
10 | Cc1n[nH]c2ccccc2c1=O | -21.6% (inactive)
11 | c1ccc(C2=NC(c3ccccc3)(c3ccccc3)N=C2c2ccccc2)cc1 | -11.2% (inactive)
12 | COC1(OC)C2(Cl)C(Cl)=C(Cl)C1(Cl)C1C=CC=CC12 (stereo not given) | -14.3% (inactive)
13 | COc1ccc(C=Nc2ccc(Cl)cc2)cc1 | 4.45% (inactive)
14 | O=C(CCCN1CCC2(CC1)NC(=O)c1ccccc1O2)c1ccc(F)cc1 | 55.5% (inactive)
15 | NC(Cc1ccc(B(O)O)cc1)C(=O)O (stereo not given) | -29.5% (inactive)
16 | CCN=C(c1ccccc1)N(O)c1ccccc1 | -3.15% (inactive)
17 | COC(=O)/N=c1\cc(N2CC=CCC2)nc(N)n1O | -21.2% (inactive)
18 | CC1(CO)CCCC2(C)C3=CC(=O)CCC3CCC12 (stereo not given) | -12.8% (inactive)
19 | CC(=O)OC(C)c1cc2c(s1)C(=O)c1sccc1C2=O (stereo not given) | 88.8% (active)
20 | CCNC(=O)NS(=O)(=O)c1ccc(Sc2ccc(Cl)cc2)nc1 | -7.5% (inactive)

Row | Structure (SMILES) | growth inhibition
21 | Cc1cccc(N2CCN(S(C)(=O)=O)CC2)c1 | 0.3% (inactive)
22 | N[C@H]1c2c(Cl)cccc2C(=O)[C@H]1O | -23.2% (inactive)
23 | Cc1cccc2c(NCCC[N+](C)(C)[O-])c3c([N+](=O)[O-])ccc(C)c3nc12 | 43.8% (inactive)
24 | CC(N)/C(N)=N/O (stereo not given) | -0.95% (inactive)
25 | CN(CCO)CCC1COc2ccccc2O1 (stereo not given) | 0.25% (inactive)
26 | CCCCC(SC(CC)(CC)C(N)=O)C(N)=O (stereo not given) | 6.55% (inactive)
27 | CC1CC2OC(=O)C(C)C2CC2(C)C(OC3OC(CO)C(O)C(O)C3O)OCCC12 (stereo not given) | -17.9% (inactive)
28 | CC1=N/C(=C/c2ccc3c(c2)OCO3)C(=O)O1 | 6.05% (inactive)
29 | COc1ccc(C(=O)C[n+]2cc(Br)cc(Br)c2)cc1 | -7% (inactive)
30 | O=C(Nc1ccccc1)c1cc(S(=O)(=O)n2cc[nH]c2=O)c(S)cc1Cl | 5.1% (inactive)
31 | CCCCC1CCC(C(=O)O)=NC1 (stereo not given) | 25.1% (inactive)
32 | COC1OC(CO)C(O)C1O (stereo not given) | 2.55% (inactive)
33 | C=CC(O)C(O)C=C (stereo not given) | 20.4% (inactive)
34 | NC(=O)c1cc(Cl)c(N)c(Cl)c1 | -11.6% (inactive)
35 | CC(C)(C)[N]=[V]([Cl])([Cl])[Cl] | -7.3% (inactive)
36 | COc1ccc(/C=C2/CSCC3=C2NC(=S)NC3c2ccc(OC)c(OC)c2OC)c(OC)c1OC (stereo not given) | 37% (inactive)
37 | Cc1ccc(C(C)C)cc1O | 19.1% (inactive)
38 | Nc1nc2c(c(=O)[nH]1)C(c1ccc(Cl)cc1)C=C(c1ccccc1)N2 (stereo not given) | 3.8% (inactive)
39 | O=C(CCCC(=O)N/N=C/c1cc(Cl)ccc1[N+](=O)[O-])N/N=C\c1cc(Cl)ccc1[N+](=O)[O-] | 11.1% (inactive)
40 | CC1=CC[C@](C)(O)[C@@]2(C)CC[C@H]3C(=C(C)C)C(=O)C[C@]3(C)C[C@H]12 | 19.9% (inactive)

assay: NCI Yeast Anticancer Drug Screen. Data for the cln2 rad14 strain (AID 165);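 also: 0% = growth equal to vehicle treated cultures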; conditions: S. cerevisiae cln2 rad14 strain, at 50.0 µM, stronger effect = higher value
Summary of the method: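 Strain: cln2 rad14 yeast, altered in cell cycle control and DNA damage repair. Read-out: growth inhibition vs vehicle.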

Row | Structure (SMILES) | growth inhibition
41 | Cc1ccccc1C1CCCCC1OS(C)(=O)=O (stereo not given) | -7.6% (inactive)
42 | N#CC(c1ccccc1)N(CCc1ccccc1)C(=O)c1ccc(C(=O)N(CCc2ccccc2)C(C#N)c2ccccc2)cc1 (stereo not given) | 13.8% (inactive)
43 | C=Cc1nnnn1C | 10.3% (inactive)
44 | C/C=C/C=C/C(=O)CCC1(C)OC(=O)C(C)=C1O (stereo not given) | -4.35% (inactive)
45 | CC(CO)C1C[C@H](O)[C@@]2(C)CC(=O)C=C(CO)[C@@H]2C1 (stereo not given in full) | 25.9% (inactive)
46 | Cc1c(C)c(C(Cl)(Cl)Cl)c(C)c(C)c1Br | 8.15% (inactive)
47 | COc1cc(C2C(Cl)C(=O)N2NC(=O)c2ccc(N)cc2)cc(Br)c1O (stereo not given) | -38% (inactive)
48 | COC(=O)c1ccc(N=NN(C)COC(C)=O)cc1 | 18.5% (inactive)
49 | C=C1CCc2occ(C)c2C2C1C1=C(CC(C)C1=O)C1OC12C (stereo not given) | -22.8% (inactive)
50 | Cc1n[nH]c2ccccc2c1=O | -18.1% (inactive)
51 | c1ccc(C2=NC(c3ccccc3)(c3ccccc3)N=C2c2ccccc2)cc1 | -10.1% (inactive)
52 | COC1(OC)C2(Cl)C(Cl)=C(Cl)C1(Cl)C1C=CC=CC12 (stereo not given) | 5.55% (inactive)
53 | COc1ccc(C=Nc2ccc(Cl)cc2)cc1 | -18.7% (inactive)
54 | O=C(CCCN1CCC2(CC1)NC(=O)c1ccccc1O2)c1ccc(F)cc1 | 48.9% (inactive)
55 | NC(Cc1ccc(B(O)O)cc1)C(=O)O (stereo not given) | -7.4% (inactive)
56 | CCN=C(c1ccccc1)N(O)c1ccccc1 | 6.35% (inactive)
57 | COC(=O)/N=c1\cc(N2CC=CCC2)nc(N)n1O | 18.9% (inactive)
58 | CC1(CO)CCCC2(C)C3=CC(=O)CCC3CCC12 (stereo not given) | -0.35% (inactive)
59 | CC(=O)OC(C)c1cc2c(s1)C(=O)c1sccc1C2=O (stereo not given) | 89% (active)
60 | CCNC(=O)NS(=O)(=O)c1ccc(Sc2ccc(Cl)cc2)nc1 | -5.7% (inactive)

Row | Structure (SMILES) | growth inhibition
61 | Cc1cccc(N2CCN(S(C)(=O)=O)CC2)c1 | 18.4% (inactive)
62 | N[C@H]1c2c(Cl)cccc2C(=O)[C@H]1O | -4.65% (inactive)
63 | Cc1cccc2c(NCCC[N+](C)(C)[O-])c3c([N+](=O)[O-])ccc(C)c3nc12 | 2.8% (inactive)
64 | CC(N)/C(N)=N/O (stereo not given) | -2.45% (inactive)
65 | CN(CCO)CCC1COc2ccccc2O1 (stereo not given) | 12.1% (inactive)
66 | CCCCC(SC(CC)(CC)C(N)=O)C(N)=O (stereo not given) | -28.9% (inactive)
67 | CC1CC2OC(=O)C(C)C2CC2(C)C(OC3OC(CO)C(O)C(O)C3O)OCCC12 (stereo not given) | 4.4% (inactive)
68 | CC1=N/C(=C/c2ccc3c(c2)OCO3)C(=O)O1 | -24.9% (inactive)
69 | COc1ccc(C(=O)C[n+]2cc(Br)cc(Br)c2)cc1 | -3.95% (inactive)
70 | O=C(Nc1ccccc1)c1cc(S(=O)(=O)n2cc[nH]c2=O)c(S)cc1Cl | -5.1% (inactive)
71 | CCCCC1CCC(C(=O)O)=NC1 (stereo not given) | -9.95% (inactive)
72 | COC1OC(CO)C(O)C1O (stereo not given) | -44.4% (inactive)
73 | C=CC(O)C(O)C=C (stereo not given) | 8.25% (inactive)
74 | NC(=O)c1cc(Cl)c(N)c(Cl)c1 | -5.25% (inactive)
75 | CC(C)(C)[N]=[V]([Cl])([Cl])[Cl] | -6.35% (inactive)
76 | COc1ccc(/C=C2/CSCC3=C2NC(=S)NC3c2ccc(OC)c(OC)c2OC)c(OC)c1OC (stereo not given) | 34.6% (inactive)
77 | Cc1ccc(C(C)C)cc1O | 27% (inactive)
78 | Nc1nc2c(c(=O)[nH]1)C(c1ccc(Cl)cc1)C=C(c1ccccc1)N2 (stereo not given) | -1.85% (inactive)
79 | O=C(CCCC(=O)N/N=C/c1cc(Cl)ccc1[N+](=O)[O-])N/N=C\c1cc(Cl)ccc1[N+](=O)[O-] | 10.7% (inactive)
80 | CC1=CC[C@](C)(O)[C@@]2(C)CC[C@H]3C(=C(C)C)C(=O)C[C@]3(C)C[C@H]12 | 33.4% (inactive)
